SMILES strings stand for the structures. Hit rate of the full screen: of about 52,000 compounds, about 4,300 (8.3%) were called active. The sample holds actives, similar compounds and a random draw of the others, so the mix is not that of the screen. Unmarked numbers belong to inactive results. Rule as the data show it: active = survival mostly below about 52% (no sharp cut-off); inactive = mostly above about 56%.

This experiment has as its system DeltatarO mutant. Nature of the experiment: growth inhibition of S. aureus wild type versus tarO mutant, primary screen, teichoic acid synthesis inhibitors, RN4220, OD600 (AID 463173). The note with it: OD600, 18 h, stronger effect = lower value, screened at 18.75 µg/mL (by protocol).
Regarding `CCc1ccc(NC(=O)Cn2ccn(-c3cccc(Cl)c3)c(=O)c2=O)cc1`, the survival is 61%.

In the case of `COC(=O)c1ccccc1NC(=O)Cn1c(=O)n(CCC(=O)NCc2ccccc2OC)c(=O)c2ccccc21`, the survival was 82%.

Turning to `Cc1ccccc1C(=O)Nc1ccc2oc(-c3ccc(Cl)c(Cl)c3)nc2c1`, the survival is 64%. Regarding `CCOC(=O)c1c(-c2ccccc2)oc2ccc(N(C(C)=O)S(=O)(=O)c3ccccc3)cc12`, the survival was 60%.

For `Cc1ccc(CNc2nc(-c3ccco3)nn2S(=O)(=O)c2ccc3ccccc3c2)cc1`, the survival is 115%. With `CCOc1ccccc1NC(=O)c1ccc2c(Cl)c3c(nc2c1)CCCC3`, the survival is 35% (active). As for `CCOc1ccc(-c2nnn(CC(=O)NC3CCCCC3)n2)cc1`, the figure is 75%; as for `COc1ccc(CN2CCCN(CC(=O)Nc3ccc4c(c3)OCCO4)S2(=O)=O)cc1`, 74%. For `Fc1ccc(Nc2c3c(nc4nncn24)CCC3)cc1`, the survival was 74%. Regarding `COc1ccc(/C=C(\NC(=O)c2ccccc2)C(=O)NC2CCCCC2)cc1`, the survival was 86%. `CCN1C(=O)C2(C(C#N)=C(N)SC(N)=C2C#N)c2ccccc21`: the survival was 2% (active). `Cc1cc(NC(=O)CCc2nc3cccnc3n2-c2ccccc2)ccc1Br`: the survival is 31% (active). Regarding `O=c1ccc2cc(S(=O)(=O)Nc3ccc(OC(F)(F)F)cc3)ccc2[nH]1`, the survival was 91%.

Turning to `Cc1ccc(C)c(OCC(=O)Nc2ccc(S(=O)(=O)Nc3onc(C)c3C)cc2)c1C`, the survival was 165%. For `Cc1ccc(-n2ncc3c(N4CCN(Cc5ccccc5)CC4)ncnc32)cc1Cl`, the survival is 87%. As for `Cc1cccc(NC(=O)CSc2nc3n[nH]c(C)c3c(=N)n2-c2cccc(Cl)c2)c1`, the survival was 55%. With `CCCCN(C)C(=O)C1CCC(Cn2c(=O)[nH]c3ccsc3c2=O)CC1` (configuration not stated), the survival is 0% (active). Consider `CC(C)OCCCn1c(SCC(N)=O)nc2c(sc3ccccc32)c1=O`, for which the survival was 92%. Turning to `Cc1ccc(NC(=O)Cn2c(=O)n(Cc3ccc(C(=O)NCc4ccc5c(c4)OCO5)cc3)c(=O)c3ccccc32)cc1`, the survival is 102%. In the case of `COc1cccc2cc(C(=O)Nc3ccc(N4CCNCC4)cc3)c(=O)oc12`, the survival was 99%. As for `CCOc1cc2c(cc1OCC)C(CC(=O)OC)N(C(=O)Nc1cc(C)cc(C)c1)CC2` (configuration not stated), the survival was 83%.

`COc1ccccc1NC(=O)C1=C(C)Nc2nc(SCc3ccccc3)nn2C1c1ccccn1` (configuration not stated): the survival is 65%. As for `Cc1cc(C)c(NC(=O)Cn2nnc(S(=O)(=O)c3ccc(C)c(C)c3)c2N)c(C)c1`, the figure is 96%; as for `CC(C)(C)c1ccc(OCc2nc3ccccc3n2CCOc2ccccc2)cc1`, 10% (active).

Regarding `COC(=O)c1c(NC(=O)CCCOc2cccc(C)c2)sc2c1CCC(C)C2` (configuration not stated), the survival is 10% (active). Consider `CCc1cccc(C)c1NC(=O)C1CCN(S(=O)(=O)Cc2ccccc2)CC1`, for which the survival is 84%.

With `CCCCC12CN3CC(C)(CN(C1)C3c1cc(Br)ccc1O)C2=O` (configuration not stated), the survival is 72%. On to `CCCN(CCC)C(=O)Cn1nnc2sc(-c3ccccc3)cc2c1=O`, for which the survival is 70%. Under `O=c1oc2ccc3ccccc3c2cc1-c1nnc(Nc2ccccc2)s1` stands 84%; under `Cc1ccc(CNC(=O)c2sc3nc(C)cc(C)c3c2-n2cccc2)cc1`, 90%; under `O=C(/C(=C\c1ccc(F)cc1)n1ccccc1=O)N1CCCC1`, 102%.

Regarding `Cc1ccc(NS(=O)(=O)c2ccc3c(c2)CCN3C(=O)C2CC2)c(C)c1`, the survival was 58%. `Cc1cccc(N2CCN(C(=O)C3CCN(S(=O)(=O)c4c(C)noc4C)CC3)CC2C)c1` (configuration not stated): the survival was 100%. As for `CCOc1ccc(CN(C(=O)c2cc(=O)c3cc(C)cc(C)c3o2)C2CCS(=O)(=O)C2)cc1` (configuration not stated), the figure is 56%; as for `CCN(CC)S(=O)(=O)c1ccc2c(c1)N(CC(=O)N(C)Cc1ccccc1)C(=O)CO2`, 82%. Consider `CS(=O)(=O)N1CCc2cc(C(=O)Nc3ccc(S(N)(=O)=O)cc3)ccc21`, for which the survival was 48%. Under `Cc1nc2ccc(S(=O)(=O)CCC(=O)Nc3ccc(Cl)cc3)cc2s1` stands 44%. For `O=C(Nc1ccc(F)cc1)[C@@H](c1ccccc1)N1Cc2ccccc2C1=O`, the survival was 38% (active). As for `COc1ccccc1NC(=O)N1CC=C(c2c[nH]c3ccccc23)CC1`, the survival is 42% (active). Regarding `CCOc1ccc(C(=O)Nc2ccc(NC(=O)c3ccccc3)cc2)cc1Br`, the survival was 85%.

In the case of `CCOC(=O)c1c(C)[nH]c(C)c1S(=O)(=O)NCC(=O)Nc1cc(Cl)ccc1OC`, the survival is -4% (active). As for `CCc1ccc(NC(=O)CSc2nc3nccnc3c(=O)n2CCc2c[nH]c3ccccc23)cc1`, the figure is 88%; as for `COCC(=O)Nc1cccc(-c2nc3cccnc3s2)c1`, 68%. For the compound `COc1cccc2cc(-c3nc(-c4cccs4)no3)c(=O)oc12`, the survival is 67%. As for `O=C(CSc1nc(-c2cccc(F)c2)[nH]c1-c1ccccc1)Nc1ccc2c(c1)OCCO2`, the survival is 94%. As to `CCCSCCCNC(=O)CN1C(=O)COc2ccc(S(=O)(=O)N3CCC(C)CC3)cc21`, the survival is 90%. Consider `COc1ccc(NC(=O)Cn2c(=O)nc(-c3ccccc3)c3ccccc32)cc1OC`, for which the survival is 78%. As to `O=C(CN1C(=O)C(c2ccc(F)cc2)=NC12CCCCCC2)Nc1ccc(F)c(Cl)c1`, the survival was 40% (active). Consider `COc1ccc(C(=O)Nc2nc(-c3nnn(-c4cc(OC)ccc4OC)c3C)ns2)cc1`, for which the survival is 109%. Consider `Cc1cccc(-c2nc(CS(=O)CC(=O)NCc3ccc(Cl)cc3)c(C)o2)c1` (configuration not stated), for which the survival was 61%. As to `O=C(Nc1cccc2cccnc12)c1cccc2ccccc12`, the survival is 1% (active). As for `S=C(NCc1ccc2c(c1)OCO2)Nc1ccccc1`, the survival was 97%. With `CC(C)c1ccc(N2C(=O)N(Cc3ccccc3Cl)c3ccccc3S2(=O)=O)cc1`, the survival was 86%. Under `Cn1cc(S(=O)(=O)N2CCCCC2)cc1C(=O)N1CCN(c2ccc(F)cc2)CC1` stands 55%; under `Cc1cccc(Cn2nnc3c(=O)[nH]c(C4CCN(C(=O)c5ccc(F)cc5)CC4)nc32)c1`, 28% (active).

For the compound `Cc1ccc(C2Nc3cc(C)c(C)cc3-n3c(-c4ccccc4)c4c(=O)n(C)c(=O)n(C)c4c32)o1` (configuration not stated), the survival was 68%. Turning to `CCc1ccc(NC(=O)C(CC)n2c(=O)c(-c3ccccc3NC(C)=O)nc3ccccc32)cc1` (configuration not stated), the survival is 65%. Under `CC1C(=O)CC(c2ccco2)NC1c1ccco1` (configuration not stated) stands 56%; under `O=C(c1cccc(Cl)c1)N1c2ncnn2C2(CCCCC2)[C@@H]2CCCC[C@@H]21`, 80%; under `CCOc1ccc(NC(=O)CSc2nnc3scc(-c4ccc(Cl)cc4)n23)cc1`, 48%.

In the case of `COc1ccc(CCNC(=O)Cn2nc(-c3ccc(Cl)cc3)ccc2=O)cc1OC`, the survival is 75%. Turning to `CCOc1ccc(-c2n[nH]c3c2C(c2ccccc2OC)N(c2ccc(Br)cc2)C3=O)cc1` (configuration not stated), the survival was 69%. Take `COc1ccccc1C(=O)Nc1nc2nc(C)c(Cc3ccccc3)c(=O)n2[nH]1`: the survival was 111%. In the case of `CC(=O)c1cccc(Nc2cc(C)nc3nc(Cc4ccccc4)nn23)c1`, the survival is 62%. With `O=C1C2=C(Nc3ccccc3SC2c2c(F)cccc2Cl)c2ccccc21` (configuration not stated), the survival is 94%. As for `Cn1c(=O)oc2cc(S(=O)(=O)NC(Cc3ccccc3)C(=O)NCc3ccccc3Cl)ccc21` (configuration not stated), the figure is 110%.

As to `CC(C)COc1ccc(C(=O)N2CCC(c3nc4ccccc4s3)CC2)cc1`, the survival was 17% (active). In the case of `Cc1cc(F)ccc1Nc1nc2ccc(Cl)cc2n2cnnc12`, the survival was 90%. Regarding `O=C1C2C(C(=O)N1CC1CCCO1)C1C=CC2C12CC2` (configuration not stated), the survival was 80%.

`CCOc1ccccc1NC(=O)c1nc(S(=O)(=O)Cc2cccc(C)c2)ncc1Cl`: the survival was 66%.

On to `O=C(NC1CCN(C(=O)NC2CCCCC2)CC1)c1ccc(F)cc1`, for which the survival was 85%. On to `O=C(NCc1cccs1)c1nn(-c2ccccc2)nc1CO`, for which the survival was 84%.

For the compound `COc1ccc(CCCc2nnc(SCC(=O)Nc3ccc(OC)cc3)o2)cc1`, the survival was 65%. As for `Cn1c(C(O)c2ccccc2)n[nH]c1=S` (configuration not stated), the figure is 93%; as for `O=C(COc1ccccc1Cl)NCC1(N2CCOCC2)CCCCC1`, 106%. Consider `CCS(=O)(=O)c1ncc(Cl)c(C(=O)N2CCN(c3ccc(OC)cc3)CC2)n1`, for which the survival is 68%. Consider `Cc1ccc(NC(=O)Cn2cc(S(=O)(=O)N3CCC(C)CC3)c3ccccc3c2=O)c(Br)c1`, for which the survival is 84%. `CC1CCc2c(sc3nc(-c4cc5ccccc5oc4=O)nc(Cl)c23)C1` (configuration not stated): the survival is 61%. Under `CCc1ccc(NC(=O)c2sc3nc(C)c(Cl)c(C)c3c2NC(=O)c2ccccc2)cc1` stands 76%.

Regarding `Cc1cccc(C)c1-n1ncc(C(=O)NCCCN2CCC(C)CC2)c1C1CCN(C(=O)OC(C)(C)C)CC1`, the survival was 91%.

With `Cc1ccc(Cl)cc1N1CCN(C(=O)c2ccc3c(Cl)c4c(nc3c2)CCCC4)CC1`, the survival is 31% (active). For `COc1cccc(Nc2cc(-c3ccccc3)nc(C)n2)c1`, the survival is 37% (active). As to `COc1ccc(OCCCn2c(C3CC(=O)N(c4ccc(F)cc4)C3)nc3ccccc32)cc1` (configuration not stated), the survival was 66%. With `Cc1cc(NC(=O)c2ccc(F)cc2)ccc1-c1cc2ccccc2oc1=O`, the survival is 75%. Turning to `CC(C)(C)C(=O)N1CCCC(c2nc3c(nnn3Cc3ccc(C(C)(C)C)cc3)c(=O)[nH]2)C1` (configuration not stated), the survival is 1% (active). For `CCCCN(CC)C(=O)Cn1c(=O)n(-c2ccc(OCC)cc2)c(=O)c2c3c(sc21)CCCC3`, the survival was 89% (active). `O=C(Nc1nnc(S(=O)(=O)N2CCc3ccccc32)s1)c1ccccc1`: the survival is 12% (active). Under `O=C(c1cc2c(s1)-c1ccccc1OC2)N1CCN(c2ccc(F)cc2)CC1` stands 59%; under `Cc1ccc(OCCn2c(CNc3cccc(C)c3)nc3ccccc32)cc1`, -3% (active); under `CCOc1ccc(NC(=O)c2oc3ccccc3c2NC(=O)c2cc(C)cc(C)c2)cc1`, 82%. Under `O=C(c1ccc2c(c1)N(Cc1ccccc1F)C(=O)c1ccccc1S2(=O)=O)N1CCCCCC1` stands 73%.

`CCCSc1ncc(Cl)c(C(=O)Nc2c(C(=O)Nc3ccc(OC)cc3)oc3ccccc23)n1`: the survival was 68%.

These data come from PubChem BioAssay AID463173 (ICCB-Longwood Screening Facility, Harvard Medical School, 2010).
